According to PubChem BioAssay (NCATS):
Inconclusive results are not listed. Some of the results follow. Calls of active or inactive are those of the source. Unless noted, calls follow the shape of the dose curve; as a rule, active = well fitted curve in the direction sought with a large enough effect; inconclusive = small, poorly fitted or top-dose-only effect, or another doubt; inactive = no such curve, though single readings can be large; an effect the other way counts as inactive or inconclusive.

Experiments:
[1] = biological target: Cytochrome P450 3A4 (Homo sapiens) (UniProt P08684); assay: qHTS Assay for Inhibitors and Substrates of Cytochrome P450 3A4 (AID 884); also: series mostly up to about 57 µM; % is scaled to controls: 0 for no effect and ±100 for the full control effect; nearly all actives have a fitted effect of over 50% in size
Summary of the method: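 Luminescent readout of luciferin produced by CYP3A4 (20 nM) dealkylation of Luciferin-PPXE, 25 uM (its KM). NADPH-driven reaction ran 60 min at RT after 10 min compound preincubation; data scaled to 57 uM ketoconazole as 100% inhibition.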

[2] = biological target: DNA dC->dU-editing enzyme APOBEC-3G (Homo sapiens) (UniProt Q9HC16); assay: qHTS for inhibitors of Vif-A3G interactions: Validation (AID 588379); also: 0% is about no effect
Summary of the method: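 Yellow fluorescence (Ex 488, Em 500-530) of Vif-coexpressing HeLa A3G-eYFP cells, scanned by Acumen cytometer, reports blocked A3G degradation. Cells plated at 700/well overnight at 37 deg C before compound addition, then a further overnight compound incubation at 37 deg C.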

[3] = biological target: Rap guanine nucleotide exchange factor 3 (Homo sapiens) (UniProt O95398); assay: Confirmatory qHTS for antagonist of cAMP-regulated guanine nucleotide exchange factor 3 (EPAC1) (AID 1645880); also: nearly all actives have a fitted effect of over 55% in size; also: potency is read from the fitted curve at half-maximal effect
Summary of the method: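 Released BODIPY-GDP fluoresces less than Rap1-bound BODIPY-GDP; the signal is followed at 480/540 nm at 5-min intervals over 30 min, after 5 min at room temperature. Reactions contain 100 nM EPAC1, 250 nM RAP1B-BODIPY-GDP and 50 uM GDP; results are normalized to ATA and DMSO.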

[4] = biological target: Rap guanine nucleotide exchange factor 3 (Homo sapiens) (UniProt O95398); assay: Confirmatory qHTS for agonist of cAMP-regulated guanine nucleotide exchange factor 3 (EPAC1) (AID 1645881); also: nearly all actives have a fitted effect of over 75% in size; also: potency is read from the fitted curve at half-maximal effect;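 as to activation: EPAC1 catalysed release of BODIPY-GDP from Rap1B seen as fluorescence loss; 100% = effect of cAMP agonist control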
[5] = biological target: Rap guanine nucleotide exchange factor 4 (Homo sapiens) (UniProt Q8WZA2); assay: Confirmatory qHTS for agonist of cAMP-regulated guanine nucleotide exchange factor 4 (EPAC2) (AID 1645884);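 also: nucleotide exchange releases bodipy-GDP from Rap1 and this lowers its fluorescence; nearly all actives have a fitted effect of over 65% in size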; also: potency is read from the fitted curve at half-maximal effect; as to activation: % is scaled to controls: 0 for no effect and ±100 for the full control effect
[6] = biological target: Rap guanine nucleotide exchange factor 4 (Homo sapiens) (UniProt Q8WZA2); assay: Confirmatory qHTS for antagonist of cAMP-regulated guanine nucleotide exchange factor 4 (EPAC2) (AID 1645885); also: nearly all actives have a fitted effect of over 25% in size; also: potency is read from the fitted curve at half-maximal effect; as to activity change, negative = inhibition: % is scaled to controls: 0 for no effect and ±100 for the full control effect
[7] = biological target: Rap guanine nucleotide exchange factor 3 (Homo sapiens) (UniProt O95398); assay: Counterscreen qHTS for antagonist of cAMP-regulated guanine nucleotide exchange factor 3 (EPAC1) (AID 1645888); also: % of control where 0% means no effect
Summary of the method: (§1)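 Rap1B–BODIPY-GDP (250 nM) with 50 uM GDP; compounds pin-transferred to 9.74 nM–152 uM final (activator) or from 7.32 nM upwards (inhibitor). Fluorescence Ex/Em 480/540 nm read at 5 and 30 min, then after adding cAMP or buffer, at room temperature.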

[8] = biological target: Rap guanine nucleotide exchange factor 3 (Homo sapiens) (UniProt O95398); assay: Counterscreen qHTS for agonist of cAMP-regulated guanine nucleotide exchange factor 3 (EPAC1) (AID 1645889); also: nearly all actives have a fitted effect of over 40% in size; also: potency is read from the fitted curve at half-maximal effect; as to activation: % of control where 0% means no effect
Summary of the method: as §1

[9] = biological target: Vitamin D3 receptor (Homo sapiens) (UniProt P11473); assay: qHTS for Inhibitors of the vitamin D receptor (VDR): Hit Validation using a Beta-Lactamase Assay (AID 602202); also: % is scaled to controls: 0 for no effect and ±100 for the full control effect
Summary of the method: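 Stably transfected HEK293 cells expressing VDR-GAL4 DNA-binding domain fusion with UAS-driven beta-lactamase reporter, activated by agonist LG190178; compounds incubated 18 h, then FRET beta-lactam substrate 2 h; cleaved substrate read at 447 nm emission.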

[10] = qHTS for Inhibitors of the vitamin D receptor (VDR): Hit Validation using a Cytotoxicity Assay (AID 602204);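 also: plate controls were DMSO for no effect and high-concentration cycloheximide for full effect; nearly all actives have a fitted effect of over 75% in size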
Summary of the method: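 ATP luminescence, 30 min post-reagent. Exposure: 18 h. Seeding: 20,000 cells/well, 4 h prior to compound. Controls: cycloheximide, DMSO.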

[11] = biological target: Phosphoglycerate kinase, glycosomal (Trypanosoma brucei brucei) (UniProt P07378); assay: qHTS for inhibitors of Phosphogylcerate Kinase: Hit Validation Screen (AID 686980); settings: TbPGK coupled GAPDH assay, Kinase-Glo luminescence; also: potency is read from the fitted curve at half-maximal effect; nearly all actives have a fitted effect of over 65% in size
Summary of the method: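 Recombinant glycosomal PGK reaction used 1,3-bisphosphoglycerate generated in-well by GAPDH (100nM final) in 100mM TEA pH 7.6, 5mM MgCl2, 0.01% Tween-20. After 60 minutes at room temperature, ATP was read by Kinase-Glo Plus luminescence end-point.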

[12] = biological target: DNA polymerase iota (Homo sapiens) (UniProt Q9UNA4); assay: qHTS for Inhibitors of Polymerase Iota: Confirmatory Assay for Cherry-picked Compounds (AID 720496); settings: Pol iota primer extension, TAMRA/BHQ fluorescence; also: potency is read from the fitted curve at half-maximal effect
Summary of the method: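 Using TAMRA dequenching as read-out, activity of 10 nM human Pol iota on 50 nM (final) primer/reporter/template substrate was tracked from 0 to 10 min, following a 15 min room-temperature compound preincubation.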

[13] = biological target: Bifunctional 3'-5' exonuclease/ATP-dependent helicase WRN (Homo sapiens) (UniProt Q14191); assay: qHTS for Inhibitors of WRN Helicase: Confirmatory Assay for Cherry-picked Compounds. (AID 720497); settings: WRN helicase DNA unwinding, fluorescence kinetic; also: potency is read from the fitted curve at half-maximal effect; nearly all actives have a fitted effect of over 65% in size
Summary of the method: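 Kinetic fluorescence helicase read-out (525 nm excitation, 598 nm emission) on a forked duplex substrate at 100 nM with 2 mM ATP. Enzyme: 20 nM WRN, exposed to compound for 15 min at room temperature. Responses normalized to buffer-only and positive-control wells.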

[14] = biological target: Flap endonuclease 1 (Homo sapiens) (UniProt P39748); assay: qHTS Assay for the Inhibitors of FEN1: Confirmatory Assay for Cherry-picked Compounds (AID 720498); settings: FEN1 flap cleavage, TAMRA/BHQ2 fluorogenic DNA substrate; also: potency is read from the fitted curve at half-maximal effect; nearly all actives have a fitted effect of over 60% in size
Summary of the method: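 Human FEN1 (10 nM reagent) was preincubated with compounds for 15 min at room temperature, then 50 nM final double-flap DNA substrate (5'-TAMRA flap, BHQ-2 quencher strand) was added. Fluorescence (ex 525/em 598 nm) was read at 0 and 15 min.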

[15] = qHTS for Inhibitors of WRN Helicase: Thiazole Orange DNA Binding Counterscreen (AID 720499); settings: thiazole orange DNA binding displacement, fluorescence;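 also: drop in dye fluorescence marks compound binding to DNA; potency is read from the fitted curve at half-maximal effect; nearly all actives have a fitted effect of over 60% in size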
Summary of the method: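 Mixture of 100 nM thiazole orange and 50 nM unlabeled DNA exposed to compound 15 min at room temperature. Dye displacement monitored by 480/530 nm fluorescence, identifying nonspecific DNA binders.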

[16] = biological target: DNA polymerase kappa (Homo sapiens) (UniProt Q9UBT6); assay: qHTS for Inhibitors of Polymerase Kappa: Confirmatory Assay for Cherry-picked Compounds (AID 720501); settings: purified Pol-kappa, fluorescent strand-displacement substrate; also: potency is read from the fitted curve at half-maximal effect
Summary of the method: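 10 nM human Pol-kappa was preincubated with compound 15 min at room temperature, then 50 nM (final) primer/template substrate with TAMRA-labeled reporter strand and BHQ-2-labeled template added. Fluorescence (Ex 525, Em 598 nm) read at 0 and 10 min.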

[17] = biological target: DNA polymerase eta (Homo sapiens) (UniProt Q9Y253); assay: qHTS for Inhibitors of Polymerase Eta: Confirmatory Assay for Cherry-picked Compounds (AID 720502); settings: Pol eta primer extension, TAMRA/BHQ fluorescence, 10 min; also: potency is read from the fitted curve at half-maximal effect
Summary of the method: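 Strand-displacement fluorescence (525 nm excitation, 598 nm emission) was read kinetically at 0 and 10 min after adding 50 nM final TAMRA-reporter/BHQ-2-template substrate. Beforehand, 10 nM Pol eta had been exposed to compound for 15 min at room temperature.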

[18] = biological target: RecQ-like DNA helicase BLM (Homo sapiens) (UniProt P54132); assay: qHTS for Inhibitors of WRN Helicase: BLM Helicase Counterscreen for WRN Inhibitors (AID 720503); settings: Recombinant BLM helicase DNA unwinding, red fluorescence; also: potency is read from the fitted curve at half-maximal effect; nearly all actives have a fitted effect of over 60% in size
Summary of the method: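 Steps: compounds added to 1 nM BLM in pH 8.0 Tris buffer with 2 mM MgCl2; 15 min room-temperature incubation; substrates added (100 nM DNA, 2 mM ATP final); discontinuous kinetic fluorescence measurement, reads spaced 15 min.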

[19] = AP1 Signaling Pathway (AID 357; active = well fitted curve in either direction with a large enough effect, not every such curve was filed as active;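 also: ME-180 reporter cells stimulated with EGF at its EC50 level; % is scaled to controls: 0 for no effect and ±100 for the full control effect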)
Summary of the method: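 Titration-series screen for positive or negative modulators of EC50 EGF-induced signaling in ME-180 cells carrying an AP-1-driven beta-lactamase reporter. After 5 hours at 37 degrees Celsius, CCF4 460nm/530nm emission ratio gave %Activity; AC50 values derived.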

[20] = biological target: Glucocorticoid receptor (Homo sapiens) (UniProt P04150); assay: GR-GFP Redistribution (AID 450;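 active = compounds whose dose series gives a full or clear partial fitted curve of increased nuclear translocation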; also: potency is read from the fitted curve at half-maximal effect); settings: U2OS GR-GFP nuclear translocation, laser cytometry, 2 h
[21] = biological target: Glucocorticoid receptor (Homo sapiens) (UniProt P04150); assay: GR-EFC Redistribution (AID 451; calls by dose curve; also: potency is read from the fitted curve at half-maximal effect); settings: CHO-K1 GR-EFC translocation, beta-gal luminescence, 2 h
Summary of the method: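 CHO-K1 cells expressing nuclear EA and GR-ED fragments of b-gal; compounds titrated up to 46 uM final, 2 h at 37 C. GR nuclear translocation read as complemented b-gal luminescence after 1 h RT detection.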

[22] = biological target: 3',5'-cyclic-AMP phosphodiesterase 4B (Homo sapiens) (UniProt Q07343); assay: qHTS Assay for Inhibitors of PDE-IV (AID 607; active = well fitted activation curve with a large enough effect in the main read-out, with a control signal flat, not every such curve was filed as active; also: % of control where 0% means no effect)
Summary of the method: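 Live HEK293 cells with a modified cyclic nucleotide-gated (CNG) channel report intracellular cAMP via membrane-potential dye fluorescence (ex 535/em 590 nm). Endogenous PDE-IV was targeted. Compounds were tested at up to 22.9 uM final; RO 20-1724 100 uM served as control.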

[23] = biological target: Cytochrome P450 2C9 (Homo sapiens) (UniProt P11712); assay: qHTS Assay for Inhibitors and Substrates of Cytochrome P450 2C9 (AID 883); also: potency is read from the fitted curve at half-maximal effect; nearly all actives have a fitted effect of over 60% in size
Summary of the method: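 10nM CYP2C9 + 100uM Luciferin-H (=KM), 25mM KPO4; cpd 10 min 37C; NADPH regen, 60 min 37C; stop/detect with P450 Glo-Buffer 20 min; luminescence. Norm. to 57uM sulphaphenazole as full inhibition.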

Chain of Rap guanine nucleotide exchange factor 3 (Homo sapiens) (O95398 whole entry, looked up): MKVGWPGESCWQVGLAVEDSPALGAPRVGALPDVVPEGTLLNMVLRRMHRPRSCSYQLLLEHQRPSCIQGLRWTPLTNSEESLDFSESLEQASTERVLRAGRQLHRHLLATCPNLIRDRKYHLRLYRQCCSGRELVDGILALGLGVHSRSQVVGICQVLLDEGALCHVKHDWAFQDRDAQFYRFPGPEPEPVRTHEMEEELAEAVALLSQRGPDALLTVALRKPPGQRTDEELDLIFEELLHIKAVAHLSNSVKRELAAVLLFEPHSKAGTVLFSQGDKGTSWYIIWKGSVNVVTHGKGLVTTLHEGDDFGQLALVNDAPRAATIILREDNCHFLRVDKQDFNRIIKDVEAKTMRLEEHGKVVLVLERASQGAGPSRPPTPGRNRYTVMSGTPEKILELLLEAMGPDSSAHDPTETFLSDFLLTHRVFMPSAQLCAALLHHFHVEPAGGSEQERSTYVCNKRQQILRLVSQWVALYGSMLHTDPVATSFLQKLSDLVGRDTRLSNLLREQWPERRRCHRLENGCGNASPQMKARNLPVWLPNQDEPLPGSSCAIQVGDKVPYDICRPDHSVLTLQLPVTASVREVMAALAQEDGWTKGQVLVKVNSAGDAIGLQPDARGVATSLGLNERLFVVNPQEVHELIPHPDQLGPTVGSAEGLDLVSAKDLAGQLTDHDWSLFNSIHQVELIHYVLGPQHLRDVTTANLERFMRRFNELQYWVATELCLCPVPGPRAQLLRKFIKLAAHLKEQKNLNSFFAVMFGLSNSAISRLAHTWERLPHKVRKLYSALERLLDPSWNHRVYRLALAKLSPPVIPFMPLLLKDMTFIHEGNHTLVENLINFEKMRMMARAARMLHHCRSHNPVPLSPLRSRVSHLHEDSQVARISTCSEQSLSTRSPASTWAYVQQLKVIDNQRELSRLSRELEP
Chain of Rap guanine nucleotide exchange factor 4 (Homo sapiens) (Q8WZA2 whole entry, looked up): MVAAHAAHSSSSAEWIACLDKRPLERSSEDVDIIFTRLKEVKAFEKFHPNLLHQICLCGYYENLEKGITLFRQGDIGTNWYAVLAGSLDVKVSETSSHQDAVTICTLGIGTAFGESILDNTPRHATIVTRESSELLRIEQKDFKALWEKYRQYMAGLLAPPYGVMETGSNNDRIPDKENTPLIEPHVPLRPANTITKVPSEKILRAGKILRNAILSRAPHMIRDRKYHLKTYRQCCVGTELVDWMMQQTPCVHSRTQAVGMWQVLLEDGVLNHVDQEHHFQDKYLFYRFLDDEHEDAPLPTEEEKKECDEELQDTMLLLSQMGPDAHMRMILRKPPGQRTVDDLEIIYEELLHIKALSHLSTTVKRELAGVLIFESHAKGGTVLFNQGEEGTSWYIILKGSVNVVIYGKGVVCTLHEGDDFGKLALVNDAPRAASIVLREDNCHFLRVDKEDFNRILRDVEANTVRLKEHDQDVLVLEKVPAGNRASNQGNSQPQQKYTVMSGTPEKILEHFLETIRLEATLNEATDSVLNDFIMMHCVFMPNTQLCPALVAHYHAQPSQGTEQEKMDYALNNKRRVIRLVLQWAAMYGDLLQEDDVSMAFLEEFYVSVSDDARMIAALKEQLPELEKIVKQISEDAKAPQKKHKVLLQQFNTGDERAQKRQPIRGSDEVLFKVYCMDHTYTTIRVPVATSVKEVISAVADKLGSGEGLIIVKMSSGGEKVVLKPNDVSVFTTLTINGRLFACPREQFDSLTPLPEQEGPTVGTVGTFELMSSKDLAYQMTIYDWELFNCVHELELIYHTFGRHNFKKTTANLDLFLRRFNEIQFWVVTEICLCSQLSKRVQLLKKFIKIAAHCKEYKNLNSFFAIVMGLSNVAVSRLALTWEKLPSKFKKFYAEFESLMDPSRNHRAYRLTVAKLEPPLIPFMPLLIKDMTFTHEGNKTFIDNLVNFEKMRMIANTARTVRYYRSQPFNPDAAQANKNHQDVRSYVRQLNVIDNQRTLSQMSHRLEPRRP
Chain of Glucocorticoid receptor (Homo sapiens) (P04150 whole entry, looked up, the tested form may be a part): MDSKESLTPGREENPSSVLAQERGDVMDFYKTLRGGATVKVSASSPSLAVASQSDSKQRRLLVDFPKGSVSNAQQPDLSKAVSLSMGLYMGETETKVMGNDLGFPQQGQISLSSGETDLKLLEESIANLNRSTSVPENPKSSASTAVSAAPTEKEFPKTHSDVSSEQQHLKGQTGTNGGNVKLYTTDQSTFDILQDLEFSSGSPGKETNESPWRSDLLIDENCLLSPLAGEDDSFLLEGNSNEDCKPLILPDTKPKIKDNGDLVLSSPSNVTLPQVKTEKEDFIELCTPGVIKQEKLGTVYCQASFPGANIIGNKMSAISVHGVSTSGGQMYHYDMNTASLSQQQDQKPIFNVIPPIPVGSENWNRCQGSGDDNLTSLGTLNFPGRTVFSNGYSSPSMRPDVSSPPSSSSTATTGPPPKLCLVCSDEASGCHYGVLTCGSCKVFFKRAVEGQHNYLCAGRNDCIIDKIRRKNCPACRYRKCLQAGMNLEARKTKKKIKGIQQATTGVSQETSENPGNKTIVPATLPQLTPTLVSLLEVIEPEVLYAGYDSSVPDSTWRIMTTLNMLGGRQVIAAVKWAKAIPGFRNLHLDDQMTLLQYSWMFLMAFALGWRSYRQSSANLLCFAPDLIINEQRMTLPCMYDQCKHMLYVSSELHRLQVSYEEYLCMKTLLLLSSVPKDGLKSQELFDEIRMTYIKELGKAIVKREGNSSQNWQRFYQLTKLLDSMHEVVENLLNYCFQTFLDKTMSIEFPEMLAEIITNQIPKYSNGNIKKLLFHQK
Chain of RecQ-like DNA helicase BLM (Homo sapiens) (P54132 whole entry, looked up): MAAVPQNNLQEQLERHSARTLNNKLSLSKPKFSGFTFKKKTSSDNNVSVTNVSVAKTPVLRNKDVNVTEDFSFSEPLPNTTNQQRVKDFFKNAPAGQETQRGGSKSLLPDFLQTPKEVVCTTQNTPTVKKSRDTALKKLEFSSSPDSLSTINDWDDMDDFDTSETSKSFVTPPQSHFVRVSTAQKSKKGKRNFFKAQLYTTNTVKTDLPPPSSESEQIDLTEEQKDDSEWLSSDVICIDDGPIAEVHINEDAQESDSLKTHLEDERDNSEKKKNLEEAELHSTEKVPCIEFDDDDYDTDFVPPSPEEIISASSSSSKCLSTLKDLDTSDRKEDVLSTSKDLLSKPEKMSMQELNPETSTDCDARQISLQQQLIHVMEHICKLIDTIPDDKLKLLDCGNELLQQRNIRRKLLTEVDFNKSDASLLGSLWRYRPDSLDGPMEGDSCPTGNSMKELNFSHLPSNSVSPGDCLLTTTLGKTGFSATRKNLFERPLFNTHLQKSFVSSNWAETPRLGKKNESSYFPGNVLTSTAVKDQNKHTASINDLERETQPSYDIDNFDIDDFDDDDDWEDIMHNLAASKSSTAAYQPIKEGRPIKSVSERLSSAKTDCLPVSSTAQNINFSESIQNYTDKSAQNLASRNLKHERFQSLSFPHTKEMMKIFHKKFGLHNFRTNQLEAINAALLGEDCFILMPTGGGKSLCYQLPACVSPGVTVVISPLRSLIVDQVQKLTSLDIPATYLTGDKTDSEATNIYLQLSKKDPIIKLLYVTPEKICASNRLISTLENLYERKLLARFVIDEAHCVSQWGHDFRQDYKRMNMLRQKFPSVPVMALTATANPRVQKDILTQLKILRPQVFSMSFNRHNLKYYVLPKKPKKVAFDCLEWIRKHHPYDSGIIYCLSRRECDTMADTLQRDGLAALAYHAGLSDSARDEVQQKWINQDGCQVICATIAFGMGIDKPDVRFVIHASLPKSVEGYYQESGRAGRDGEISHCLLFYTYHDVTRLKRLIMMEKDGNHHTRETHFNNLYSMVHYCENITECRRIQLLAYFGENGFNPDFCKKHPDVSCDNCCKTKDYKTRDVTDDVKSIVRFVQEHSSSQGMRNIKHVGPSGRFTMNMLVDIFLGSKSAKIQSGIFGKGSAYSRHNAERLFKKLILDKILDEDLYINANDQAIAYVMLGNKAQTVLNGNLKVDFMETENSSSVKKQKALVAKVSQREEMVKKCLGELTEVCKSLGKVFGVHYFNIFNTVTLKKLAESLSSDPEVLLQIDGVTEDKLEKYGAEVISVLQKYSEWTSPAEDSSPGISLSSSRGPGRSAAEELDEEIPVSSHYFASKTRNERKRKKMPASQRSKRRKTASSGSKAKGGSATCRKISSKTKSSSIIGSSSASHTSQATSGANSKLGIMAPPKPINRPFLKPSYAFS
Chain of DNA polymerase kappa (Homo sapiens) (Q9UBT6 whole entry, looked up): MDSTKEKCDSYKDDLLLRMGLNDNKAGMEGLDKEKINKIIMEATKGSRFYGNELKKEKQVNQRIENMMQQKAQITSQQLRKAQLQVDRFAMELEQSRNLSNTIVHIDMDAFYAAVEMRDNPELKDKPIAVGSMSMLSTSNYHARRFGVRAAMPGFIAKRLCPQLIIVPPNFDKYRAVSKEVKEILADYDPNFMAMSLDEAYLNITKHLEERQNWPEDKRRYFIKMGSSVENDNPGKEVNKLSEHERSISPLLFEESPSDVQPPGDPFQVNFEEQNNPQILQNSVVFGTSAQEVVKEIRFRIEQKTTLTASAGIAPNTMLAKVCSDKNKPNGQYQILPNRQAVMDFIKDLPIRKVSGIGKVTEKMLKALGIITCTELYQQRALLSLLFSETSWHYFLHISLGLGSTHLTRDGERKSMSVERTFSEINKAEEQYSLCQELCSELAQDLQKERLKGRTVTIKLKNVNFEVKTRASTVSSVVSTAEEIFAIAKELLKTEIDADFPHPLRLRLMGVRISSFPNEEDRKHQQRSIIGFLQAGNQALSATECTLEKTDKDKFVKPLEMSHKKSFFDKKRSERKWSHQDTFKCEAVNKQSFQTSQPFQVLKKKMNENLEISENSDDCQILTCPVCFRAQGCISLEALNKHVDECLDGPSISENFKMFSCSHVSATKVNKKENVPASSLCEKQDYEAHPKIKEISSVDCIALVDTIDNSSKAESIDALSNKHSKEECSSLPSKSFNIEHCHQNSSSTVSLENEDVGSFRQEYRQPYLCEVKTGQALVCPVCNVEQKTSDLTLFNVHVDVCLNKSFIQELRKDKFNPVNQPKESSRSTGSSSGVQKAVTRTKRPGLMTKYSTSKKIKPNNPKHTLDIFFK

CN1CC[C@@]2(C)c3cc(O)ccc3N(C)[C@@H]12
active: Potency [8] 5.62 µM
inactive: Potency [1] | outcome [2] | Potency [3] | Potency [4] | Potency [5] | Potency [6] | outcome [7]

CCN1/C(=C/C=C/C2=[N+](CC)c3ccccc3C2(C)C)C(C)(C)c2ccccc21
inactive: Potency [3] | Potency [6] | outcome [7]
active: Potency [4] 56.2 µM | Potency [5] 100 µM | Potency [8] 10 µM

COc1ccc(OC)c(N2C(=O)NC(=O)/C(=C/c3ccc([N+](=O)[O-])s3)C2=O)c1
inactive: Potency [4] | activation [5] 2.06% [at 17.1 µM, percent relative to cAMP agonist control] | activity change, negative = inhibition [6] -32.4% [at 12.7 µM] | activity change, negative = inhibition [7] 10.9% [at 30.8 µM] | activation [8] 21.8% [at 30.8 µM]
active: Potency [3] 7.94 µM

COc1ccc(N2C(=O)/C(=C/c3ccco3)C(=O)NC2=S)cc1
active: Potency [11] 517 nM | Potency [12] 1.06 µM | Potency [13] 1.52 µM | Potency [14] 21.3 µM | Potency [15] 3.41 µM | Potency [16] 670 nM | Potency [17] 2.39 µM | Potency [18] 215 nM | Potency [3] 6.31 µM
inactive: outcome [9] | outcome [10] | Potency [4] | activation [5] 10.2% [at 17.1 µM, percent relative to cAMP agonist control] | activity change, negative = inhibition [6] 33.5% [at 12.7 µM] | activity change, negative = inhibition [7] -2.79% [at 30.8 µM]

O=c1[nH]c(O)c(C=Nc2ccccc2Sc2ccccc2)c(=O)[nH]1
inactive: Potency [3] | Potency [4] | Potency [5] | Potency [6] | outcome [7]

CCN(CC)c1ccc(N=Cc2c(O)n(CCC3=CCCCC3)c(=O)[nH]c2=O)cc1
inactive: Potency [4] | Potency [5] | Potency [6] | outcome [7] | Potency [8]
active: Potency [3] 75.7 µM

CC(Cc1ccc(O)cc1)NCC(O)c1ccc(O)c(O)c1 (stereo not drawn)
active: Potency [3] 22.4 µM
inactive: Potency [4] | activation [5] -2.87% [at 17.1 µM, percent relative to cAMP agonist control] | activity change, negative = inhibition [6] -0.704% [at 12.7 µM] | activity change, negative = inhibition [7] 6.78% [at 30.8 µM]

CC(C)c1ccc(C(c2c(O)c3ccccc3oc2=O)c2c(O)c3ccccc3oc2=O)cc1
active: Potency [23] 3.16 µM | Potency [3] 15.1 µM
inactive: outcome [19] | Potency [20] > 46 µM | Potency [21] > 9.22 µM | Potency [22] | Potency [4] | Potency [5] | Potency [6] | outcome [7] | Potency [8]

CC1=C(O)C(=O)C=C2C1=CC=C1C2(C)CCC2(C)C3CC(C)(C(=O)O)CCC3(C)CCC12C (stereo not drawn)
active: Potency [3] 33.8 µM | Potency [6] 953 nM
inactive: Potency [4] | Potency [5] | outcome [7] | Potency [8]
